Reference: PubChem BioAssay AID1159580 (chemical genetic matrix, 2015)
Where “and” joins values, the source holds several entries; their conditions need not be identical. Equal values may be shown once. In all, about 5,500 compounds went through this assay and about 2,000 (36%) were called active. About 18% were inconclusive and are not listed. Rule as the data show it: active = normalized growth mostly below about 0.91 (no sharp cut-off); inconclusive = no clear call, values can overlap the other calls; inactive = mostly above about 0.92. The list shows a part of the results.

Assay: chemical genetic growth profiling, strain panel (AID 1159580);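 also: tested at 20 µM; growth read once vehicle control cultures reached saturation at 30 °C; 1 = growth at the plate median or of vehicle wells; lower values mean less growth of the strain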
Conditions: S. cerevisiae deletion strains, growth OD

Measured: normalized growth

N[C@@H](Cc1ccc(N(CCCl)CCCl)cc1)C(=O)O
inactive: locus YAL013W, strain DEP1, hits give low values 0.988 | locus YAL021C, strain ccr4, hits give low values 0.985 | locus YAL026C, strain drs2, hits give low values 0.997 | locus YAL030W, strain snc1, hits give low values 0.991 | locus YBL061C, strain skt5, hits give low values 0.987 | locus YBR009C, strain hhf1, hits give low values 0.985 | locus YBR021W, strain FUR4, hits give low values 1.05 | locus YBR023C, strain chs3, hits give low values 0.978 | locus YBR171W, strain sec66, hits give low values 0.98 | locus YBR229C, strain ROT2, hits give low values 0.947 | locus YBR231C, strain swc5, hits give low values 0.994 | locus YBR279W, strain paf1, hits give low values 0.988 | locus YCL011C, strain gbp2, hits give low values 0.971 | locus YCL016C, strain dcc1, hits give low values 0.968 | locus YCL029C, strain bik1, hits give low values 0.972 | locus YCL061C, strain MRC1, hits give low values 0.972 | locus YCL069W, strain vba3, hits give low values 0.984 | locus YCR088W, strain abp1, hits give low values 0.986 | locus YDL005C, strain med2, hits give low values 0.995 | locus YDL035C, strain GPR1, hits give low values 0.986 | locus YDL040C, strain nat1, hits give low values 0.985 | locus YDL074C, strain BRE1, hits give low values 0.977 | locus YDL101C, strain DUN1, hits give low values 0.972 | locus YDL134C, strain PPH21, hits give low values 0.987 | locus YDL192W, strain arf1, hits give low values 0.973 | locus YDR001C, strain nth1, hits give low values 0.978 | locus YDR069C, strain doa4, hits give low values 0.996 | locus YDR101C, strain arx1, hits give low values 0.983 | locus YDR137W, strain rgp1, hits give low values 0.964 | locus YDR150W, strain NUM1, hits give low values 0.974 | locus YDR159W, strain sac3, hits give low values 1.01 | locus YDR162C, strain NBP2, hits give low values 0.974 | locus YDR195W, strain ref2 0.975 | locus YDR297W, strain sur2, hits give low values 0.998 | locus YDR318W, strain mcm21, hits give low values 0.984 | locus YDR334W, strain swr1, hits give low values 0.966 | locus YDR335W, strain msn5, hits give low values 0.995 | locus YDR388W, hits give low values 0.984 | locus YDR392W, strain spt3, hits give low values 0.879 | locus YDR502C, strain sam2, hits give low values 0.971 | locus YEL003W, strain gim4, hits give low values 0.996 | locus YEL037C, strain rad23, hits give low values 0.973 | locus YEL061C, strain CIN8 (second series), hits give low values 0.978 | locus YEL061C, strain CIN8, hits give low values 0.982 | locus YER015W, strain faa2, hits give low values 0.995 | locus YER016W, strain bim1, hits give low values 1 | locus YER110C, hits give low values 0.977 | locus YER111C, strain swi4, hits give low values 0.967 | locus YER155C, strain BEM2 (second series), hits give low values 0.991 | locus YER155C, strain BEM2, hits give low values 0.979 | locus YER167W, strain BCK2, hits give low values 0.982 | locus YFR010W, strain ubp6, hits give low values 0.985 | locus YGL078C, strain dbp3, hits give low values 0.986 | locus YGL086W, strain mad1, hits give low values 0.983 | locus YGL167C, strain pmr1, hits give low values 0.987 | locus YGL173C, strain kem1, hits give low values 0.994 | locus YGL227W, strain vid30, hits give low values 0.995 | locus YGL240W, strain doc1, hits give low values 1.02 | locus YGL248W, strain PDE1, hits give low values 0.972 | locus YGL253W, strain hxk2, hits give low values 0.982 | locus YGR078C, strain PAC10, hits give low values 0.986 | locus YGR135W, strain pre9, hits give low values 0.962 | locus YGR229C, strain SMI1, hits give low values 0.974 | locus YGR252W, strain gcn5, hits give low values 1.02 | locus YHR013C, strain ard1, hits give low values 0.932 | locus YHR027C, strain rpn1, hits give low values 0.983 | locus YHR030C, strain SLT2, hits give low values 0.989 and 1.02 | locus YHR079C, strain IRE1 (second series), hits give low values 0.982 | locus YHR079C, strain IRE1, hits give low values 1.03 | locus YHR094C, strain hxt1, hits give low values 0.971 | locus YHR129C, strain ARP1, hits give low values 0.998 | locus YHR142W, strain chs7, hits give low values 0.941 | locus YHR200W, strain rpn10, hits give low values 0.97 | locus YIL066C, strain RNR3, hits give low values 0.983 | locus YIL073C, strain SPO22, hits give low values 0.963 | locus YIL125W, strain kgd1, hits give low values 0.979 | locus YIR030C, strain dcg1, hits give low values 0.981 | locus YJL092W, strain hpr5, hits give low values 0.979 | locus YJL095W, strain BCK1 (second series), hits give low values 0.984 | locus YJL095W, strain BCK1, hits give low values 1 and 1.02 | locus YJL115W, strain asf1, hits give low values 0.981 | locus YJL129C, strain trk1, hits give low values 0.969 | locus YJL134W, strain LCB3, hits give low values 0.981 | locus YJL154C, strain vps35, hits give low values 0.978 | locus YJL164C, strain tpk1, hits give low values 0.949 | locus YJL166W, strain qcr8, hits give low values 0.952 | locus YJL168C, strain set2, hits give low values 0.981 | locus YJL187C, strain SWE1 (second series), hits give low values 0.98 | locus YJL187C, strain SWE1, hits give low values 0.984 | locus YJR043C, strain POL32, hits give low values 0.989 | locus YJR066W, strain TOR1, hits give low values 0.959
